Among the test systems are HCT-15 colon; HT29 colon; SNB-75 CNS; SNB-19 CNS; U251 CNS; PC-3 prostate; SK-MEL-5 melanoma; UACC-62 melanoma; LOX IMVI melanoma; SK-MEL-28 melanoma; SK-MEL-2 melanoma; EKVX NSCLC; SN12C renal; UO-31 renal; ACHN renal; CAKI-1 renal; A498 renal; CCRF-CEM leukemia; MOLT-4 leukemia; TK-10 renal.
What all share (test): NCI-60 one-dose screen, 48 h (100 = growth as untreated, 0 = no growth, -100 = all killed)
Settings in all cases: 10 µM unless noted

SMILES strings stand for the structures. Compounds without any hit were thinned out: in the full panel of roughly 83,000, 20% have a hit.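 Compound tested at a single concentration for 48 hours in 96-well plates; a percent growth value below 10 was scored as active.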 Values without a mark were called inactive. Active and inactive are the calls of the source.

We go through seven compounds from PubChem BioAssay (NCI).

As to `O=C(/C=C/c1csc(Br)n1)NO`, the growth in the assay with HCT-15 colon is 49%; in the assay on HT29 colon it was 11.3%; in the assay on SNB-75 CNS, 9.37% (active); in the assay on SNB-19 CNS it was 38.5%; in the assay on U251 CNS, 31.4%; in the assay with PC-3 prostate, 44.3%. In addition, the growth in the assay with SK-MEL-5 melanoma is -33.1% (active); in the assay on UACC-62 melanoma, -2.56% (active); with LOX IMVI melanoma, -13.8% (active); in the assay on SK-MEL-28 melanoma, 33.4%; in the assay with SK-MEL-2 melanoma, 37.6%; in the assay on EKVX NSCLC it was 37.5%. The growth with SN12C renal is 68.7%; in the assay on UO-31 renal it was 15.5%; in the assay on ACHN renal it was 8.2% (active); in the assay on CAKI-1 renal, 15.9%; in the assay on A498 renal, -5.59% (active); with CCRF-CEM leukemia, 21.2%. Further, the growth with MOLT-4 leukemia is 9.51% (active).
For the compound `O=C(Nc1ccc(N2CCOCC2)cc1)Nc1ccc2c(ccn2C(=O)c2cccc(F)c2)c1`, the growth in the assay with HCT-15 colon was 78.6%; in the assay on HT29 colon it was 76%; with SNB-75 CNS it was 12.3%; with SNB-19 CNS, 46.9%; in the assay with U251 CNS it was 41.5%; in the assay on PC-3 prostate, 49.3%. Moreover, the growth in the assay with SK-MEL-5 melanoma is 69.4%; with UACC-62 melanoma, 42.3%; with LOX IMVI melanoma, 23%; in the assay on SK-MEL-28 melanoma it was 59.2%; in the assay with SK-MEL-2 melanoma, 77.2%; in the assay on EKVX NSCLC, 73.9%. The growth with SN12C renal is 74.2%; with UO-31 renal it was 102%; with TK-10 renal it was 86.9%; in the assay on ACHN renal, 61.8%; in the assay with CAKI-1 renal it was 42.3%; with CCRF-CEM leukemia, 82.4%. Further, the growth in the assay with MOLT-4 leukemia was 83.6%.
As to `COc1ccc2c(c1)c(/C=N/Nc1ccnc3cc(Cl)ccc13)cn2C`, the growth in the assay with HCT-15 colon is -85.3% (active); in the assay on HT29 colon, -44.8% (active); in the assay with SNB-75 CNS, -91.2% (active); in the assay on SNB-19 CNS, -68.1% (active); in the assay on U251 CNS, -80.1% (active); in the assay on PC-3 prostate, -83.8% (active). Also, the growth is -95% (active) in the assay with SK-MEL-5 melanoma; -57.7% (active) with UACC-62 melanoma; -78.7% (active) with LOX IMVI melanoma; -85.2% (active) in the assay with SK-MEL-28 melanoma; -80.8% (active) in the assay with SK-MEL-2 melanoma; -81.2% (active) in the assay with EKVX NSCLC. The growth in the assay with SN12C renal is -81.5% (active); in the assay on UO-31 renal it was -89.5% (active); in the assay on TK-10 renal, -79.9% (active); in the assay on ACHN renal, -97.3% (active); in the assay with CAKI-1 renal it was -92% (active); in the assay on CCRF-CEM leukemia it was -29.2% (active). Moreover, in the assay with MOLT-4 leukemia, the growth is -49.6% (active).
Consider `COc1ccc(/C=N/NC(=O)c2c(N)nn(C)c2Nc2ccccc2)cc1`, for which the growth in the assay on HCT-15 colon was 19.1%; in the assay on HT29 colon it was 18.6%; with SNB-75 CNS, 35.1%; in the assay with SNB-19 CNS, 36.8%; in the assay on U251 CNS it was 33.3%; with PC-3 prostate it was 55.9%. Moreover, the growth is 57.2% with SK-MEL-5 melanoma; 23.7% in the assay with UACC-62 melanoma; 18.9% in the assay on LOX IMVI melanoma; 57.5% in the assay with SK-MEL-28 melanoma; 7.07% (active) in the assay on SK-MEL-2 melanoma; 69.7% in the assay on EKVX NSCLC. The growth in the assay with SN12C renal is 57.6%; with UO-31 renal, 51.2%; with TK-10 renal, 89.2%; with ACHN renal it was 50%; in the assay with CAKI-1 renal, 39.8%; with CCRF-CEM leukemia it was 38.5%. Moreover, the growth with MOLT-4 leukemia is 49.4%.
Turning to `CC(=O)N1N=C(c2cc3ccccc3oc2=O)CC1c1cn(-c2ccccc2)nc1-c1ccc(C)cc1` (stereo not drawn), the growth in the assay with HCT-15 colon was 103%; in the assay on HT29 colon, 108%; with SNB-75 CNS, 90.7%; in the assay with SNB-19 CNS it was 96%; in the assay with U251 CNS it was 104%; with PC-3 prostate, 93%. The growth in the assay on SK-MEL-5 melanoma was 101%; in the assay on UACC-62 melanoma it was 95.2%; in the assay with LOX IMVI melanoma, 95.7%; in the assay on SK-MEL-28 melanoma, 106%; in the assay with SK-MEL-2 melanoma, 108%; with EKVX NSCLC, 98.3%. Further, the growth in the assay with SN12C renal was 98.8%; in the assay with UO-31 renal, 83.2%; in the assay on TK-10 renal it was 105%; in the assay on ACHN renal, 97.8%; in the assay with CAKI-1 renal it was 92%; in the assay with CCRF-CEM leukemia, 102%. Also, the growth with MOLT-4 leukemia was 108%.
With `Cc1[nH]c(C(=O)Nc2ccccc2OCc2cccc(C(=O)NCCN)c2)cc1Cl`, the growth in the assay with HCT-15 colon is 106%; in the assay with HT29 colon it was 69.4%; in the assay on SNB-75 CNS, 74.4%; in the assay on SNB-19 CNS, 85.8%; in the assay with U251 CNS, 53.3%; in the assay on PC-3 prostate, 96.5%. Also, the growth in the assay with SK-MEL-5 melanoma was 99.3%; with UACC-62 melanoma it was 68.4%; in the assay on LOX IMVI melanoma, 35.6%; in the assay with SK-MEL-28 melanoma it was 37.6%; with SK-MEL-2 melanoma, 92.8%; with EKVX NSCLC it was 105%. In addition, the growth in the assay on SN12C renal is 93.9%; in the assay with UO-31 renal it was 92.2%; with ACHN renal it was 95.1%; in the assay on CAKI-1 renal, 90.2%; in the assay with A498 renal it was 68.3%; in the assay on CCRF-CEM leukemia, 27.4%. Further, the growth in the assay with MOLT-4 leukemia is 68.6%.
With `COc1ccc(NC2=C(Br)C(=O)C(C)=C(C)C2=O)cc1OC`, the growth in the assay with HCT-15 colon was 97.9%; with HT29 colon, 111%; in the assay with SNB-75 CNS, 77.1%; in the assay with SNB-19 CNS, 84.9%; with U251 CNS, 84%; with PC-3 prostate, 69.7%. In addition, the growth was 69.7% with SK-MEL-5 melanoma; 88% in the assay with UACC-62 melanoma; 73.7% in the assay with LOX IMVI melanoma; 112% in the assay with SK-MEL-28 melanoma; 106% in the assay with SK-MEL-2 melanoma; 80.8% in the assay with EKVX NSCLC. Also, the growth in the assay on SN12C renal is 100%; with UO-31 renal, 83.5%; in the assay with TK-10 renal it was 165%; in the assay with ACHN renal, 99.7%; in the assay on CAKI-1 renal, 99.1%; in the assay on CCRF-CEM leukemia, -27.9% (active). In the assay on MOLT-4 leukemia, the growth was -41.6% (active).
